# Hits are enriched below; roughly 2.1% of the tested compounds scored in any of these assays.
# SIRT5 block = SIRT5 desuccinylase inhibitors, primary screen, biochemical, fluorescence imaging, single point, set 5; inhibition, % at 15 µM; Purified SirT5, succinyl-peptide AMC, trypsin-coupled fluorescence; NAD-dependent protein deacylase sirtuin-5, mitochondrial (Homo sapiens), Q9NXA8; 1.1% of 330,000 active; in the data active = inhibition above about 15%
# Target sequence (Q9NXA8 whole entry, looked up): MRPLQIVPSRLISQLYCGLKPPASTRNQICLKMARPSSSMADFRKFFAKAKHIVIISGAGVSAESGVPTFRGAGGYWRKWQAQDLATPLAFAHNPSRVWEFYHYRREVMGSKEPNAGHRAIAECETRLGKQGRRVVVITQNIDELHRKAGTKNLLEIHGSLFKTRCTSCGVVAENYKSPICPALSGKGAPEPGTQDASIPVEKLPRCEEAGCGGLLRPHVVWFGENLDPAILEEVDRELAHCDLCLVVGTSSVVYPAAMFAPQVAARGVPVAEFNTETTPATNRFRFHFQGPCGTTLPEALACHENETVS
# NSD2 HMT inh = NSD2 histone methyltransferase inhibitors, primary screen, biochemical, AlphaScreen, single concentration, set 2 | Histone-lysine N-methyltransferase NSD2 (Homo sapiens), O96028 | 0.54% of 310,000 active | NSD2 peptide methylation, 120 min | inhibition, % at 12.5 µM | AID 743445, 2014; in the data active = inhibition above about 50%
# PfHsp90 set2 = growth inhibition of PfHsp90-expressing yeast, primary screen, antimalarial PfHsp90 inhibitor project, S. cerevisiae, BacTiter-Glo luminescence, single point, set 2; inhibition, % at 9.4 µM; 0.32% of 310,000 active; BacTiter-Glo ATP, 48 h; yeast lacking PDR1 and PDR3 efflux regulators; AID 504621, 2011;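 active = every replicate shows inhibition above about 80%, whatever the replicate mean, limit read from the data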;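 note: 0% = DMSO neutral controls and 100% = 20 µM radicicol positive controls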
# ARNT TACC3 PPI = disruptors of ARNT/TACC3 protein interaction, primary screen, biochemical, AlphaScreen, single concentration; AlphaScreen His-ARNT PAS-B/GST-TACC3 binding, luminescence; TACC3 fragment carries E629A point mutation; inhibition, % at 9.99 µM; 0.66% of 390,000 active; AID 623870, 2012;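 active = mean inhibition of replicates at least 50% and at least half of replicates each reaching 50%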;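 note: 0% = complete ARNT plus TACC3 wells and 100% = ARNT alone without TACC3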
# CASP6 VEID inh = human caspase-6 inhibitors, primary screen, biochemical, VEID-R110 fluorescence, single point, set 2 | P55212 | purified caspase-6, Z-VEID-R110 cleavage fluorescence | inhibition, % at 12.5 µM | 0.53% of 350,000 active | AID 686996, 2013;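 active = mean inhibition across replicates at least about 35%, with every replicate also reaching that limit, limit read from the data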;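 note: 0% = median of neutral control wells and 100% = no fluorescence left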
# Target sequence (P55212 24-179 limits assumed): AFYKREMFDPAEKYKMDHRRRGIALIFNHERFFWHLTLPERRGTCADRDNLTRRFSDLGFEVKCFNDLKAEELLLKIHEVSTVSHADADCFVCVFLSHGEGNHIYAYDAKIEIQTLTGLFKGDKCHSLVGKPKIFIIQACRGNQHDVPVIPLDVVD
# Target sequence (P55212 194-293 limits assumed): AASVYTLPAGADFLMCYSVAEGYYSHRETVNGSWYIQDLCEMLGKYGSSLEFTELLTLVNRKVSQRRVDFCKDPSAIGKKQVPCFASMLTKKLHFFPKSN
# * hit, by the source's call; / = no result shown.
SMILES,SIRT5 block,NSD2 HMT inh,PfHsp90 set2,ARNT TACC3 PPI,CASP6 VEID inh
C/C=C/c1cnc2c(c1)C(=O)N([C@@H](C)CO)C[C@H](C)[C@H](CN(C)C(=O)Nc1c(C)noc1C)O2,9,/,/,9,-2
O=C1CNC(=O)/C1=C/c1ccc(Br)cc1,25*,18,-12,-2,2
CC(=O)Nc1ccc(NC(=O)c2sc3nc4n(c(=O)c3c2C)CCCCC4)cc1,17*,0,-9,0,1
CC(C)c1cn(CC[C@H]2CC[C@H](N)[C@@H](CO)O2)nn1,3,/,/,-22,0
C[C@H]1CN([C@@H](C)CO)S(=O)(=O)c2ccc(C#Cc3ccc(F)cc3)cc2O[C@H]1CN(C)C(=O)NC1CCCCC1,20*,/,/,7,-4
O=C([C@H]1[C@H](CO)[C@H]2Cn3c(cccc3=O)[C@H]2N1Cc1cc(F)ccc1F)N1CCOCC1,1,/,/,4,37*
C[C@H]1CN([C@@H](C)CO)C(=O)c2cccc(NS(C)(=O)=O)c2O[C@H]1CN(C)C(=O)Nc1ccc2c(c1)OCO2,2,/,/,3,-1
O=C1C2C3C=CC(CO)(O3)C2C(=O)N1c1ccccc1-c1ccccc1 (centres undefined),/,/,142*,-20,/
O=C(C[C@@H]1C=C[C@H](NC(=O)Nc2ccc(C(F)(F)F)cc2)[C@H](CO)O1)NCc1cc(F)cc(F)c1,-2,/,/,0,-3
Cc1ccc(C(=O)N(C)CC(=O)Nc2ccc(Cl)c(C(F)(F)F)c2)cc1S(=O)(=O)N1CCCCC1,19*,20,22,-2,-1
CO[C@@H]1CN(C)C(=O)c2cc(NS(C)(=O)=O)ccc2OC[C@H](C)N(C(=O)C2CC2)C[C@H]1C,4,/,/,-5,2
C=CCn1c(C)cc(C(=O)CSc2nnc(NCc3ccccc3)s2)c1C,/,0,111*,-20,/
O=C(C[C@@H]1CC[C@@H](NC(=O)Nc2ccccc2F)[C@H](CO)O1)NCc1ccc(-c2ccccc2)cc1,0,/,/,/,-5
Cc1ccc(N2C(=O)c3ccccc3C2C(=O)c2ccc(O)cc2O)cc1 (centres undefined),13,1,10,/,74*
Cc1c(C(=O)Nc2ccc(F)cc2)cn2c(nc3ccccc32)c1C#N,-2,0,5,-8,-1
COc1c(/C=N/Nc2ccc([N+](=O)[O-])cc2[N+](=O)[O-])c(C)nn1-c1ccccc1,/,-5,-5,-1,/
CC(C)NC(=S)Nc1ccc2[nH]c(=O)[nH]c2c1,-4,0,11,-4,3
COc1ccc(-c2nc(-c3ccccn3)ncc2S(C)(=O)=O)cc1,-3,-3,-25,14,1
O=CC(O)C1OC(=O)C(O)C1O (centres undefined),0,/,-1,2,41*
O=C(CN1CCC(c2nc3ccccc3s2)CC1)N1CCCCC1,38*,1,-14,-2,-4
C[C@@H]1CN([C@@H](C)CO)C(=O)c2cc(NC(=O)Nc3ccccc3)ccc2O[C@@H](C)CCCCO[C@@H]1CN(C)C,-6,/,/,-3,0
CC1C(=O)N2CCCc3cc(S(=O)(=O)NCCc4ccccc4)cc1c32 (centres undefined),72*,0,28,5,/
CO[C@H]1CN(C)C(=O)c2cc(NC(=O)C3CC3)ccc2OC[C@H](C)N(C(C)=O)C[C@@H]1C,-3,/,/,4,0
CN(C)CC(=O)N1[C@H](CO)[C@@H](c2ccccc2)C12CN(Cc1cc(F)ccc1F)C2,11,/,/,/,0
O=C(N/N=C/c1cccc2nccnc12)c1ccncc1,7,-7,/,/,-3
SMILES,SIRT5 block,NSD2 HMT inh,PfHsp90 set2,ARNT TACC3 PPI,CASP6 VEID inh
O=C(COc1ccc(Cl)cc1)Nc1nnc(C2=COCCO2)o1,1,-9,5,47*,5
CNc1nc(Cl)nc2ncn(C)c12,16*,2,/,2,-1
C=CCC1=C/C(=C\c2c(N)n3nc(CC(=O)N4CCCC4)sc3nc2=O)C=C(OC)C1=O,20*,13,-1,-7,19
COc1cc(C(=O)NCCN2CCCC2)cc(OC)c1OC,/,1,-5,2,/
O=C(NCc1ccccn1)c1ccc(-c2ccccc2)cc1,-4,13,6,17,9
O=C(N/N=C(\Cc1ncc[nH]1)c1ccccc1)c1ccncc1,-4,-16,/,64*,-3
C[C@@H]1CN([C@@H](C)CO)C(=O)c2cc(NC(=O)Nc3ccc4c(c3)OCO4)ccc2O[C@H]1CN(C)C(=O)Nc1ccc(C(F)(F)F)cc1,1,/,/,9,3
C[C@H](CO)N1C[C@H](C)[C@H](CN(C)Cc2ccc(C(F)(F)F)cc2)OCCCC[C@H](C)Oc2ccc(NS(=O)(=O)c3cccs3)cc2C1=O,13,/,/,/,2
COc1ccccc1-n1c(SCC(=O)O)nc2c(sc(=S)n2-c2ccc(C)c(C)c2)c1=O,17*,-1,0,1,3
CC(=O)N(C)C[C@@H]1Oc2ncc(C#CCC3CCCC3)cc2C(=O)N([C@@H](C)CO)C[C@H]1C,3,/,/,-3,2
C[C@H]1CN([C@@H](C)CO)C(=O)c2c(c3ccccc3n2C)-c2ccccc2CO[C@@H]1CN(C)Cc1cccc(F)c1,18*,/,/,/,-1
Cc1ccc(-n2sc3ccccc3c2=O)cc1S(=O)(=O)N1CCCCC1,-6,/,106*,0,-1
O=C(Nc1ccccc1)N1CC(=O)N2[C@H](CO)[C@H](c3ccc(C#Cc4cccnc4)cc3)[C@@H]2C1,-4,/,/,/,0
CCCC#Cc1ccc2c(c1)O[C@@H](CN(C)Cc1ccc3c(c1)OCO3)[C@@H](C)CN([C@@H](C)CO)S2(=O)=O,-1,/,/,-2,2
CCCCC[C@H](C)N1C[C@@H](COCc2ccccc2)Oc2cc(N3CCC[C@H]3CO)ccc2S1(=O)=O,21*,/,/,/,1
CCN1CCN(c2ncnc3c2cnn3-c2ccc(Cl)cc2)CC1,0,/,-5,-14,38*
Cc1c(F)cccc1NC(=O)CCCCCC1NC(=O)NC1C (centres undefined),4,/,/,-6,-5
COc1cc(/C=C2\SC(=S)N(C(C(=O)O)c3ccccc3)C2=O)cc(OC)c1OC (centres undefined),16*,9,-16,/,5
